Reference: PubChem BioAssay (NCATS)
Values joined by “and” are separate entries in the source; they are usually repeats but may differ in a detail not shown here. Equal values may be shown once. Records with an inconclusive call do not appear. Active and inactive are the calls of the source. Unless noted, calls come from the whole dose curve; as a rule, active = well fitted curve in the direction sought with a large enough effect; inconclusive = small, poorly fitted or top-dose-only effect, or another doubt; inactive = no such curve, though single readings can be large; an effect the other way counts as inactive or inconclusive.

Columns and labels:
[1] = Primary qHTS for small molecule stabilizers of the endoplasmic reticulum resident proteome: Secreted ER Calcium Modulated Protein (SERCaMP) assay (AID 1508630)
Outline: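 The SH-SY5Y reporter protocol was run at 3 concentrations up to 38.3 uM (primary) or 11 concentrations (follow-up): 16 h compound, 100 nM thapsigargin for 4 h, then extracellular luciferase luminescence.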

[2] = A High-Content qHTS Against Drug Library for the Identification of Small Molecules that Inhibit DYT1 Early Onset Primary Dystonia-Associated Cell Pathology (AID 1645839; calls by dose curve; note: series mostly up to about 46 µM)
Outline: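 High-content imaging quantified EGFP-TorsinA mislocalization in HEK293-derived cells inducibly expressing DYT1 mutant torsinA, after 48 h exposure to compound given together with tetracycline induction. Cell count served as a toxicity channel alongside %pathology.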

[3] = molecular target: Cytochrome P450 2D6 (Homo sapiens) (UniProt P10635); assay: Cytochrome P450 family 2 subfamily D member 6 (CYP2D6) small molecule antagonists: luciferase biochemical (cell-free) qHTS assay (AID 1645840; active = well fitted curve in the direction sought with a large enough effect in the repeat runs; an effect the other way counts as inactive or inconclusive; note: nearly all actives have a fitted effect of over 55% in size; note: potency is the fitted concentration of half-maximal effect)
Sequence of Cytochrome P450 2D6 (Homo sapiens) (P10635 whole entry, looked up): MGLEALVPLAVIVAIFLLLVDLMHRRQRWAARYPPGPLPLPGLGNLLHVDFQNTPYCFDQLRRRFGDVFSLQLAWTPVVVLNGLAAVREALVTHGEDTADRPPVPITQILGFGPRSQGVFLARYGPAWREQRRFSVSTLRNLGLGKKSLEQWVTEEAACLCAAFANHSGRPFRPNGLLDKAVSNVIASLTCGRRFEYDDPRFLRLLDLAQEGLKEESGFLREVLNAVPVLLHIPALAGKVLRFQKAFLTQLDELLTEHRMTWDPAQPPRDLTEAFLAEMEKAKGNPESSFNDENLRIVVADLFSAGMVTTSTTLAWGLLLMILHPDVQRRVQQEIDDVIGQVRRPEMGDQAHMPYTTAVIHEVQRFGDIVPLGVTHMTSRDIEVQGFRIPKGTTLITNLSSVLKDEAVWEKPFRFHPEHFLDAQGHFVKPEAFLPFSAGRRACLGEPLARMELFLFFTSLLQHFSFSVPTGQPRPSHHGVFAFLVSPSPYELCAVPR
Outline: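 P450-Glo CYP2D6 system: proluciferin substrate converted by enzyme to luciferin, read by luminescence proportional to activity. Enzyme-substrate mix with compound 10 min at room temperature, then NADPH regeneration 1 h before detection reagent.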

[4] = Primary qHTS for inhibitors of nuclear receptor binding SET domain protein 2 (NSD2) in an isogenic RCH-ACV NSD2 p.E1099K mutant (9B) (AID 1645876); note: nearly all actives have a fitted effect of over 70% in size; note: potency is the fitted concentration of half-maximal effect
[5] = molecular target: Cytochrome P450 2C9 (Homo sapiens) (UniProt P11712); assay: Cytochrome P450 family 2 subfamily C member 9 (CYP2C9) small molecule antagonists: luciferase biochemical (cell-free) qHTS assay (AID 1645842; active = well fitted curve in the direction sought with a large enough effect in the repeat runs; an effect the other way counts as inactive or inconclusive; note: series mostly up to about 57 µM; nearly all actives have a fitted effect of over 55% in size)
Sequence of Cytochrome P450 2C9 (Homo sapiens) (P11712 whole entry, looked up): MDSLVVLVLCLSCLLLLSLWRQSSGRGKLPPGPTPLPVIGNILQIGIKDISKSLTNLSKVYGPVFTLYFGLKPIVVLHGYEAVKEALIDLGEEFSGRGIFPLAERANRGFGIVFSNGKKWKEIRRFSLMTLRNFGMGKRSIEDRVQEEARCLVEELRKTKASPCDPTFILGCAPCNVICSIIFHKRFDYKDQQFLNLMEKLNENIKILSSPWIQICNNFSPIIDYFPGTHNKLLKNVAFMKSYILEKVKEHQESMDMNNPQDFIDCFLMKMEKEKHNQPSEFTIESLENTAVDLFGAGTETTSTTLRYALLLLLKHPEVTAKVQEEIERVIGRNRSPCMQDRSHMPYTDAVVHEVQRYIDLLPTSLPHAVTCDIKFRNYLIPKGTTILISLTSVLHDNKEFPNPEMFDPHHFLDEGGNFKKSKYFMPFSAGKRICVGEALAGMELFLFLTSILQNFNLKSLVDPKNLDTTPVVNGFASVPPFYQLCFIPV
Outline: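 P450-Glo CYP2C9 system: proluciferin substrate with enzyme in mix containing 0.4% BSA, 10 min at room temperature, then NADPH regeneration solution added and incubated 1 h at 37C. Detection reagent stopped reaction; luminescence read after 20 min as RLU.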

[6] = Primary qHTS for inhibitors of nuclear receptor binding SET domain protein 2 (NSD2) in an RCH-ACV wild type WT cells (2C) (AID 1645877); note: nearly all actives have a fitted effect of over 70% in size; note: potency is the fitted concentration of half-maximal effect
[7] = molecular target: Cytochrome P450 3A4 (Homo sapiens) (UniProt P08684); assay: Cytochrome P450 family 3 subfamily A member 4 (CYP3A4) small molecule antagonists: luciferase qHTS assay (AID 1645841; active = well fitted curve in the direction sought with a large enough effect in the repeat runs; an effect the other way counts as inactive or inconclusive; note: nearly all actives have a fitted effect of over 45% in size)
Sequence of Cytochrome P450 3A4 (Homo sapiens) (P08684 whole entry, looked up): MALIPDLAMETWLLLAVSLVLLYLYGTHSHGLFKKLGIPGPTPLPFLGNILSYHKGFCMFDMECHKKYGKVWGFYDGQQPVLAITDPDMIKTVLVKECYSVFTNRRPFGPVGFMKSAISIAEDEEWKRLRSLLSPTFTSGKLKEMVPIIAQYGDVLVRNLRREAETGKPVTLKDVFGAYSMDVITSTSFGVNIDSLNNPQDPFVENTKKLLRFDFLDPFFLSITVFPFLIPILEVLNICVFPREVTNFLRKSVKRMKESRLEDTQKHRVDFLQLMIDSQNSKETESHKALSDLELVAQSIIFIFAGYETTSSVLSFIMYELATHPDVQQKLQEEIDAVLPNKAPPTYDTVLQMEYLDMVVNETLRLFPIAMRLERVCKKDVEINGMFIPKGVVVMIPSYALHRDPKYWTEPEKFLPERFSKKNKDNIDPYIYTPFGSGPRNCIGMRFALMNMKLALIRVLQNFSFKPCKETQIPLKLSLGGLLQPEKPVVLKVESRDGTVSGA
Outline: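 Luminescent CYP3A4 activity readout: compounds plus enzyme-substrate mix 10 min at room temperature, reaction started with NADPH regenerating system for 1 h, stopped with detection reagent, read after 20 min. Ketoconazole served as control.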

Measured: Potency

CN1CCN(c2c(F)cc3c(=O)c(C(=O)O)cn(CCF)c3c2F)CC1
inactive: [1] | [2] | [3] | [4]

CC(C)(C)NC(=O)[C@H]1CC[C@H]2[C@@H]3CC[C@H]4NC(=O)C=C[C@]4(C)[C@H]3CC[C@]12C
inactive: [1] | [2] | [3]

O=C(NCC1CN(c2ccc(N3CCOCC3=O)cc2)C(=O)O1)c1ccc(Cl)s1 (configuration not stated)
inactive: [1] | [2]

COCCCOc1cc(C[C@@H](C[C@H](N)[C@@H](O)C[C@H](C(=O)NCC(C)(C)C(N)=O)C(C)C)C(C)C)ccc1OC
not listed: [4] | [7]
inactive: all other assays above

COc1ccc(C(=O)CC(=O)c2ccc(C(C)(C)C)cc2)cc1
not listed: [7]
inactive: all other assays above

O=C(N[C@H](CO)[C@H](O)c1ccc([N+](=O)[O-])cc1)C(Cl)Cl
inactive: [1]

C[C@@H](CN1CC(=O)NC(=O)C1)N1CC(=O)NC(=O)C1
active: [4] 16.8 µM and 5.25 µM | [6] 8.33 µM
not listed: [7]
inactive: all other assays above

Cc1ccnc2c1NC(=O)c1cccnc1N2C1CC1
inactive: [1] | [2] | [3]

CCCCCCNC(=O)n1cc(F)c(=O)[nH]c1=O
inactive: [1] | [2]
active: [3] 15.5 µM | [4] 8.41 µM and 10.5 µM | [6] 7.5 µM and 8.33 µM

O=S(=O)(O)CCS
inactive: all assays above
